Test results from PubChem BioAssay AID624418 (National Center for Advancing Translational Sciences (NCATS), 2012).
The campaign covered roughly 410,000 compounds. About 530 (0.13%) were called active. About 5% were inconclusive and are not listed. The call rests on the fitted dose curve; in most records, active means well fitted inhibition curve with a large enough effect; inconclusive means small, poorly fitted or top-dose-only effect, or another doubt; inactive means no such curve, though single readings can be large or run the other way. Shown is part of a subset that was picked to be rich in actives. Where a call stands in place of a potency, no number is given.

Assay: qHTS of GLP-1 Receptor Inverse Agonists: Cytotox Screen;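 further: loss of luciferase light is scored as toxicity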
Details: HEK293 cAMP-luciferase reporter cells, luminescence, 24 h; series mostly up to 38.3 µM
Text: The overall goal of this project was to develop a novel assay for discovering small molecule ligands for class B1 G protein-coupled receptors (GPCRs). Very few agonists (or inverse agonists) with generally weak activity for this entire group of physiologically important receptors are known to date. To establish proof-of-principle that this critical bottleneck can be overcome with a suitable screening approach, our studies focused on the class B1 receptor for glucagon-like peptide-1 (GLP-1R), a potential therapeutic target for diabetes and neurodegenerative disease.
The assay was developed using a cell-based functional readout. Toward this goal, stably transfected HEK293 cell clones were established that co-express (i) a cAMP-responsive luciferase reporter gene, and (ii) constitutively active GLP-1R that upon ligand interaction inhibit (inverse agonists) the luciferase activity. In addition, two control cell lines were developed: (i) one that express only the cAMP-responsive reporter gene to enable initial exclusion of GLP-1R independent effects of candidate probes; and (ii) one with the reported gene cloned with another constitutively active orphan receptor GPR119 to enable exclusion of GLP-1R independent inhibitor effects of candidate inverse agonists.
To that end, this assay was optimized for 1536-well format and screened against the MLSMR. Then the same collection was run in this cytotoxicity assay where inhibition was the undesired outcome.
NIH Molecular Libraries Probe Production Network [MLPCN]
NIH Chemical Genomics Center [NCGC]
PI Name: Martin Beinborn, Tufts Medical Center
Six ul of cell suspension (200 cells/uL in DMEM + 10% Nu serum + 1% pen-strep) is dispensed in a white solid 1536-well plate. The plates are incubated for 12 hours at 37 deg C at 5% CO2 followed by addition of 23 nL compounds. After 24 hr incubation at 37 deg C and 5% CO2, 3 uL of luciferase assay detection reagent is added. A luminescence read is obtained on the PerkinElmer Viewlux after 12 min incubation at room temperature.
Potency means the concentration at half of the fitted maximal effect.

| Structure (SMILES) | Potency |
| --- | --- |
| COc1ccccc1-c1cc(C(F)(F)F)nc(S(=O)(=O)CCCC(=O)Nc2ccc(F)cc2F)n1 | inactive |
| O=C(CCOc1ccccc1)N(Cc1cccnc1)c1nc2ccc(Cl)cc2s1 | inactive |
| Cc1ccc2nc(CNC(=O)c3ccccc3)[nH]c2c1 | inactive |
| Cc1ccc(-c2noc(CSc3nnc(-c4ccc(Cl)cc4)n3C)n2)cc1 | inactive |
| CCc1ccc(NC(=O)c2cc(S(=O)(=O)NC3CCCCCC3)ccc2F)cc1 | inactive |
| CCOc1ccc(CCNC(=O)CN(c2ccc(C)cc2)S(=O)(=O)N(C)C)cc1OCC | inactive |
| CCCCCn1c(=O)[nH]c2cc(C(=O)Nc3cc(C)cc(C)c3)ccc2c1=O | inactive |
| Cc1oc(C)c2c(=O)cc(-c3ccc4c(c3)OCO4)cc(OC(=O)c3ccc(Cl)cc3)c12 | inactive |
| CCc1cccc(NC(=O)c2cc(-c3ccccc3)n[nH]2)c1 | inactive |
| Cc1ccc(CCNC(=O)c2ccc(CS(=O)(=O)Cc3cccc(C)c3)o2)cc1 | inactive |
| COc1ccc(C)cc1N(CC(=O)N1CCC(C)CC1)S(=O)(=O)c1ccc(C)cc1 | inactive |
| CC1=NN(C(=O)Cc2ccc(C)cc2)C(O)(c2cccnc2)C1 (stereo unspecified) | inactive |
| COc1ccc(C(=O)CSc2c(C(C)C)cnc3c2c(=O)n(C)c(=O)n3C)cc1 | inactive |
| O=C(Cn1cnc2c(oc3ccccc32)c1=O)Nc1ccc(OC(F)(F)F)cc1 | inactive |
| CSc1ccccc1-c1nnc(NC(=O)c2ccc3c(c2)OCCO3)o1 | inactive |
| S=C(NCCc1ccccc1)NCc1ccccc1Cl | inactive |
| CCOc1ccc(NC(=O)CN(Cc2ccccc2)S(=O)(=O)c2ccc(Cl)cc2)cc1 | inactive |
| CCOc1ccc(NC(=O)c2cc3c(=O)n(Cc4cccs4)ccc3nc2C)cc1 | inactive |
| CCc1ccccc1N1CN(Cc2ccco2)CNC1=S | inactive |
| Cc1ccc(-n2ncc(C(=O)N(C)Cc3ccccc3)c2-n2cccc2)cc1 | inactive |
| Cc1ccccc1CN1CCC(CNC(=O)c2cc3ccc4cccnc4c3[nH]2)CC1 | inactive |
| Cc1ccc2oc(=O)c3cnn(CC(=O)NCc4ccccc4Cl)c3c2c1 | inactive |
| Cc1ccc(C)c(N2CCN(C(=O)Cc3c(C(=O)O)c(C)cn3C)CC2)c1 | inactive |
| Cc1nn(-c2ccc(N3CCCCC3)nn2)c(C)c1CCC(=O)NCc1ccc(F)cc1 | inactive |

| Structure (SMILES) | Potency |
| --- | --- |
| CCOc1ccc(S(=O)(=O)c2cn(Cc3ccc(OC)cc3)c3ccc(F)cc3c2=O)cc1 | inactive |
| O=S(=O)([N-]c1nc2ccccc2nc1-[n+]1ccc(Cc2ccccc2)cc1)c1ccc(Br)s1 | 10 µM (active) |
| COc1ccc(-c2nn3c(-c4ccc(OC)cc4)nnc3c3ccccc23)cc1 | inactive |
| CC(=O)OC1=C(C(C)=O)N(Cc2ccccc2)S(=O)(=O)c2ccccc21 | inactive |
| O=C1c2ccccc2C(=O)C1C(=O)C1CC1 | inactive |
| COc1cccc(-c2nc(S(=O)(=O)c3ccc(C)cc3)c(NCc3ccccc3)o2)c1 | inactive |
| CN(C)C(=S)N=c1ssc(=S)n1Cc1ccco1 | 0.316 µM (active) |
| COC(=O)CN1C(=O)CSc2ccc(S(=O)(=O)Nc3cc(C)ccc3C)cc21 | inactive |
| O=C(Nc1ccc(Br)cc1)c1ccc(Br)c(S(=O)(=O)NCc2ccccc2)c1 | inactive |
| Fc1ccc(-c2ccc(NCCN3CCOCC3)nn2)cc1 | 10 µM (active) |
| CCn1cc(C(=O)OCC(=O)Nc2cc(C)cc(C)c2)c(=O)c2ccc(C)nc21 | inactive |
| O=C(NCC12CC3CC(CC(C3)C1)C2)c1cc2nc(-c3ccccc3)cc(C(F)(F)F)n2n1 | inactive |
| COC(=O)c1cnn(-c2ccc(C(=O)Nc3ccc(OC(F)(F)F)cc3)cc2)c1N | inactive |
| Cn1c(C(=O)Nc2cccc(C(F)(F)F)c2)cc2c(=O)n3ccccc3nc21 | inactive |
| Cc1ccc(-n2cnc3cc(C(=O)NCCC4=CCCCC4)ccc32)cc1Cl | inactive |
| CC1CC2=C(CC1/C=N/NC(N)=S)C(C)(C)CCC2 (stereo unspecified) | 2.24 µM (active) |
| COc1ccc(-c2cc(C(F)(F)F)n3nc(-c4ccccc4)cc3n2)cc1OC | inactive |
| COc1cc(C(=O)N2CCN(C(=O)COc3cccc(C)c3)CC2)cc(OC)c1OC | inactive |
| COc1cc(C2c3c(oc4ccccc4c3=O)C(=O)N2c2nc(C)c(C)s2)ccc1O (stereo unspecified) | inactive |
| COc1ccc(C2CC(=O)Nc3c2c(=O)nc2c(C)cccn32)cc1OC (stereo unspecified) | inactive |
| CCC(Sc1nc2n[nH]c(C)c2c(=N)n1-c1ccccc1Cl)C(=O)N(CC)CC (stereo unspecified) | inactive |
| COc1ccc(-c2noc(CSc3nc4ccc(C)cc4[nH]3)n2)cc1 | inactive |
| CCCNC(=O)c1ccc(Cn2c(SCC(N)=O)nc3ccccc3c2=O)cc1 | inactive |
| Cc1c(CNC2CCCCC2)c(C(=O)O)c(C)n1Cc1cccc(Cl)c1 | inactive |

| Structure (SMILES) | Potency |
| --- | --- |
| CC(C)(C)C1CCc2c(sc(NC(=O)c3ccccc3F)c2C(=O)N2CCCCC2)C1 (stereo unspecified) | inactive |
| Cc1ccc(Nc2c(-c3ccc(Cl)cc3)nc3sccn23)c(C)c1 | inactive |
| CC(C)Oc1ccc(NC(=O)c2cc3ccccc3o2)cc1 | inactive |
| CCCC(=O)Nc1ccc2oc(-c3ccc(O)c(Br)c3)nc2c1 | inactive |
| CCCCN(CC(=O)Nc1cccc(S(=O)(=O)N2CCCC2)c1)Cc1nc2ccccc2c(=O)[nH]1 | inactive |
| CCOC(=O)C1=CCC2C(=O)N(Cc3ccccc3)C(=O)C12 (stereo unspecified) | inactive |
| COc1ccc(NC(=O)c2ccc3oc(=O)c(S(=O)(=O)c4ccc(F)cc4)cc3c2)c(OC)c1 | inactive |
| Cc1ccc2c(c1)-c1c(cnn1CC(=O)Nc1ccccc1C#N)CO2 | inactive |
| N#C/C(=C\c1ccccc1F)c1nc2ccccc2c(=O)[nH]1 | inactive |
| COc1ccc(-c2noc(CSc3nc(C)cc(=O)[nH]3)n2)cc1OC | inactive |
| O=c1c2ccccc2n(Cc2cccc(Cl)c2)c(=O)n1Cc1ccccc1 | inactive |
| CCCCCc1c(-c2ccc(OC)c(OC)c2)ncn1CCc1ccccc1OC | inactive |
| CCOc1ccc(NC(=O)CSc2c3c(nc4ccccc24)CCCC3)cc1 | inactive |
| Cc1csc(NC(=S)Nc2cccc(Cl)c2)n1 | 0.891 µM (active) |
| CC1=NN(C(=O)CCc2ccccc2O)C(O)(C(F)(F)F)C1 (stereo unspecified) | inactive |
| CCCCOC(=O)/C(C#N)=C/c1ccc(-c2cccc(C(F)(F)F)c2)o1 | inactive |
| CCOC(=O)c1ccc(CN(Cc2ccccc2)S(=O)(=O)c2ccc(Cl)cc2)cc1 | inactive |
| CC(=O)Nc1ccc(NC(=O)CSc2nnc3c4cc(Br)ccc4n(C)c3n2)cc1 | inactive |
| COC(=O)c1c(NC(=O)c2ccc(Cl)c(Cl)c2)sc2c1CCCC2 | inactive |
| O=S(=O)(c1ccc2nc(N3CCN(c4cccc(Cl)c4)CC3)ccc2c1)N1CCCCC1 | inactive |
| CC(C)CN1CCC1(C)C(=O)Nc1ccc(OC(F)F)cc1 (stereo unspecified) | inactive |
| CCOCCCNC(=O)c1c(NC(=O)Cc2coc3c(C)c(C)ccc23)sc2c1CCC2 | inactive |
| COc1cc(OC)cc(C(=O)NCCc2csc3nc(-c4ccccc4F)nn23)c1 | inactive |
| O=C(CCl)Nc1cccc(CP(=O)(c2ccccc2)c2ccccc2)c1 | 3.16 µM (active) |

| Structure (SMILES) | Potency |
| --- | --- |
| COc1ccccc1NC(=O)CN1C(=O)c2ccccc2Sc2ccc(C(=O)N3CCCC3)cc21 | inactive |
| Cc1c(C(=O)NCCN2CCOCC2)sc2nc(-c3ccc(F)cc3)cn12 | inactive |
| O=C(c1ccc2c(c1)N(Cc1ccccc1)C(=O)c1ccccc1S2(=O)=O)N1CCCC1 | inactive |
| COc1ccc(C(=O)COC(=O)CCCC(=O)Nc2cc(C(F)(F)F)ccc2Cl)cc1 | inactive |
| CCCCN(CC)C(=O)c1c[nH]c2ccc(S(=O)(=O)Nc3cccc(OC)c3)cc2c1=O | inactive |
| Cc1cccc(NC(=O)C2CCN(S(=O)(=O)c3c(C)noc3/C=C/c3ccco3)CC2)c1 | inactive |
| Cc1cc(NC(=O)CC(C)C)cc(-c2nc3ncccc3o2)c1O | inactive |
| COc1ccc(-n2c(SC)nc3sc4c(c3c2=O)CCN(C(C)=O)C4)cc1 | inactive |
| Cc1cc(-c2ccc(C)c(S(=O)(=O)N3c4ccccc4CC3C)c2)on1 (stereo unspecified) | inactive |
| COc1ccc(-c2cc(-c3nc(-c4cc(OC)c(OC)c(OC)c4)no3)[nH]n2)c(OC)c1 | inactive |
| O=C(Nc1cccc(Cl)c1)c1csnn1 | inactive |
| CCSc1nnc2c(n1)OC(c1ccc(OCC(=O)O)cc1)Nc1ccccc1-2 (stereo unspecified) | inactive |
| Cc1ccc(NC(=O)C2CCN(S(=O)(=O)c3cc(-c4noc(C)n4)ccc3C)CC2)c(C)c1 | inactive |
| COc1ccc(CC(=O)N2N=C(C)CC2(O)C(F)(F)F)cc1 (stereo unspecified) | 6.31 µM (active) |
| COc1c(Cl)cc(Cl)cc1C(=O)Nc1cccc2cccnc12 | inactive |
| CN(Cc1ccccc1)C(=O)CCS(=O)(=O)c1cc(Br)cc2c1N(C(=O)C1CC1)CC2 | inactive |
| CCOc1ccc(NC(=O)Cn2c(=O)n(CCCC(=O)NCc3ccc4c(c3)OCO4)c(=O)c3ccccc32)cc1 | inactive |
| COc1ccc(-c2nn(-c3ccccc3)cc2/C=N/Nc2ccccn2)cc1OC | 5.01 µM (active) |
| COC(=O)c1sccc1S(=O)(=O)N(CC(=O)Nc1ccc(C)c(F)c1)c1ccc(C)c(C)c1 | inactive |
| Cc1ccc(S(=O)(=O)c2nnn3c2nc(N2CCN(c4ccccc4F)CC2)c2cc(Cl)ccc23)cc1C | inactive |
| CC(=O)c1ccc(N2CCN(C3C(=O)c4ccccc4N3C(C)=O)CC2)cc1 (stereo unspecified) | inactive |
| O=C(c1ccc(Cl)cc1)n1nc(-c2cccnc2)nc1NCc1ccc(F)cc1 | inactive |
| O=C(Nc1cc(C(F)(F)F)ccc1Cl)c1nc2ccccc2nc1N1CCCCC1 | inactive |
| CCN(CC(=O)NC(=O)NCc1ccccc1)Cc1nc2ccccc2c(=O)[nH]1 | 6.31 µM (active) |
